Assay outcomes as filed in PubChem BioAssay.
SKN-1 block – blocks SKN-1 activity in C. elegans. inhibition, % at 21.8 µM. C. elegans VP596 Pgst-4::GFP/RFP ratio, acrylamide-induced, 24 h. actives 0.49% (n = 360,000);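 active means interference check ratio from 0.5 to 1.5 plus GFP to RFP signal ratio inhibition reaching or exceeding a fixed threshold, cut at about 30% in these data, passing the limit was not always enough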
RAM network inh – blocks the yeast RAM network; AID 868; actives 1.8% (n = 190,000); S. cerevisiae dse1pr::URA3 reporter, 5-FOA growth OD615, 2 d; analog-sensitive cbk1-as2 kinase mutant strain; inhibition, % at 50 µM;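 active means inhibition above a set limit, 3 SD over mean compound inhibition, cut at about 8.4% in these data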;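 further: 0% = DMSO-only wells with no growth and 100% = 10 µM 1-NA-PP1 full growth; inhibition rescues growth on 5-FOA so higher OD means more RAM inhibition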
PGE2 EP2 inh – EP2 receptor (human) inhibition. inhibition, % at 25 µM. C6 glioma cells expressing human EP2, cAMP TR-FRET; cells stimulated with saturating PGE2. actives 0.52% (n = 260,000). AID 1422;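 active means percent inhibition above 40 after rounding to a whole number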;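 further: rat C6 glioma host cells with rolipram phosphodiesterase inhibitor present; the protocol text gives 20 µM as final concentration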
Target sequence (P43116 whole entry, looked up): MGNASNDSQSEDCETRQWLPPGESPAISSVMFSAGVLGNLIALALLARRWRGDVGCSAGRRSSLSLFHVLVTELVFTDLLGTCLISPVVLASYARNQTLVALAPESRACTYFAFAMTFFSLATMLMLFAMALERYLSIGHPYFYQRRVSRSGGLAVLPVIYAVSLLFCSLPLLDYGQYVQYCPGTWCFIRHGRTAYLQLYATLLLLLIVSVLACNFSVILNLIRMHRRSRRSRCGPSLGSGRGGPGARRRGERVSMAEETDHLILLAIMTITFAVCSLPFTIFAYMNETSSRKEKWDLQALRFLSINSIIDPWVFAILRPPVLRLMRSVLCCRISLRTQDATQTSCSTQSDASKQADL
PG9 binder – binds the HIV-1 gp120 antibody PG9; TR-FRET gp120-PG9 antibody binding; inhibition, % at 6.7 µM; actives 0.43% (n = 360,000); AID 624416; in the data active means inhibition above about 8.5%
EP2 modulator – modulators of human EP2 prostaglandin E2 receptor. induction, % at 25 µM. actives 0.83% (n = 260,000). AID 940. EP2-expressing cells, cAMP HTRF FRET, PGE2 co-stimulation. P43116;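 active means compounds whose cAMP rise, as percent of the full-agonist control response, exceeds 60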;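 further: rat C6 glioma line stably carrying human EP2 under a CMV promoter; the protocol text gives 20 µM as final concentration; 100% = response of wells given 1 µM PGE2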
NR1D1 modulator – modulates human Rev-erb alpha binding to DNA; P20393; Rev-erbα–FITC-DNA binding, fluorescence polarization, 90 min; activity, % at 10 µM; actives 0.79% (n = 370,000);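 active means activity above about 14%, limit read from the data; passing the limit was not always enough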;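 further: 0% = DMSO wells with 35 nM protein and 100% = DMSO wells with 750 nM protein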
RAM efflux-def – RAM network inhibition, efflux-deficient strain. 1,200 tested, under 10 active. S. cerevisiae efflux-deficient reporter strain, 5-FOA growth OD615, 2 days. max inhibition, %. shares compounds with RAM network inh; call rule not given here;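 further: plate controls were vehicle for no effect and reference inhibitor for full effect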
* marks the source's active call; other numbers are inactive results; . = not tested or not shown. Shown are actives, neighbours in structure and some others; about 2.9% of the full set was active somewhere.

SMILES | SKN-1 block | RAM network inh | PGE2 EP2 inh | PG9 binder | EP2 modulator | NR1D1 modulator | RAM efflux-def
CC1C(=N)N(c2nc(N(C)C)nc(N(C)C)n2)CC1=O (stereo not drawn) | . | . | 10 | . | 2 | . | .
Cc1ccc(S(=O)(=O)N2CCC(=O)N(C(COCc3cccc(C)c3)Cc3ccccc3)CC2)cc1 (stereo not drawn) | 4 | 14* | 11 | -2 | 40 | 7 | 2
COc1ccc(-c2cc(-c3ccc(C)c(C)c3)nc(N)c2C#N)cc1OC | . | . | 4 | . | 23 | . | .
CCOCCOC(=O)C(C)Oc1ccc(Oc2nc(Cl)ccc2Cl)cc1 (stereo not drawn) | -9 | 13* | 6 | 1 | 38 | -1 | 2
CCCc1nc2oc3c(NCCCN(C)C)ncnc3c2c2c1CCCC2 | 4 | . | 1 | 1 | -38 | -7 | .
Cc1ccc(NC(=O)COc2ccc(CCO)cc2-n2nc3ccccc3n2)cc1C | 2 | 12* | 6 | 0 | 42 | 7 | 8
Cc1nc2c(-c3ccccc3)c(C)nn2c(NCCCn2ccnc2)c1C | . | . | . | . | -18 | . | .
C=CCn1ncc(CN2C[C@@H]3CCCN3C[C@@H]2Cc2ccccc2)c1C | . | . | 4 | . | -34 | . | .
O=C(NCc1ccc2c(c1)OCO2)C(=O)NCC1OCCCN1S(=O)(=O)c1cc(F)ccc1F (stereo not drawn) | -18 | . | . | -1 | . | 0 | .
CCCCc1ccc(N=N/C(C(=O)Nc2ccccc2OC)=C(/C)O)cc1 | 10 | 20* | 2 | 1 | 38 | -5 | 8
Oc1cccc(O)c1 | . | . | 1 | . | -10 | -2 | .
O[C@@H]1CN(Cc2c(F)cccc2Cl)CC[C@H]1NCCCN1CCOCC1 | . | . | 5 | . | -16 | . | .
Cc1ccccc1NC(=S)NCCC(c1ccccc1)c1ccccc1 | 15 | 12* | 9 | 0 | 15 | 2 | 3
COCCn1c(=NC(=O)c2cc(-c3cccs3)nc3ccccc23)sc2cc(S(N)(=O)=O)ccc21 | 12 | 5 | 8 | -1 | 37 | 3 | .
COc1cc(-c2cc(-c3ccccc3)nc(SCC(=O)O)c2C#N)cc(OC)c1OC | -11 | . | . | -2 | . | -2 | .
O=C(CNCc1ccccc1)Nc1ccc(F)cc1 | -5 | 2 | 4 | 0 | -21 | 5 | .
CCCn1c(=O)c(C(=O)NCc2ccccc2)c(O)c2ccccc21 | 5 | . | . | 0 | . | 4 | .
O=C(Nc1ccn(Cc2ccccc2F)n1)c1ccc(COc2ccc(Br)cc2)cc1 | -4 | 16* | 5 | 3 | -49 | -7 | 2
CCC(Oc1ccc2c(=O)c(-c3ccccc3OC)coc2c1)C(=O)OCc1ccccc1 (stereo not drawn) | 7 | 22* | 1 | 0 | 25 | 1 | 2
O=C(NCc1ccccc1)c1cccc(COc2ccc3c(c2)CCC3)c1 | 5 | 12* | 4 | 1 | -4 | 5 | 7
CCOC(=O)C1=C(O)/C(=C/c2cc(OC)c(O)c(OC)c2)SC1=Nc1ccc(OC)cc1 | 0 | 16* | 16 | -2 | 18 | -2 | 10
COC(=O)c1ccccc1NC(=O)c1ccc(COc2ccc3c(c2)CCC3)cc1 | 2 | 14* | 8 | 1 | 21 | -1 | 5
N#C/C(=C\c1ccc(O)cc1)C(=O)NCc1ccccc1 | -13 | . | . | -2 | . | 4 | .
COc1ccc(C(=O)N=c2sccn2C)cc1 | 16 | 0 | 5 | -1 | -3 | -1 | .
Cc1cccc(NC(=O)C2CCN(S(=O)(=O)c3cccc4nsnc34)CC2)c1 | 1 | 4 | 6 | -1 | -49 | 6 | .
SMILES | SKN-1 block | RAM network inh | PGE2 EP2 inh | PG9 binder | EP2 modulator | NR1D1 modulator | RAM efflux-def
CCCCOC(=O)c1ccc(NC(=S)NC(=O)c2c(Cl)cnn2C)cc1 | -1 | 16* | 18 | -2 | 28 | 5 | 1
CN(Cc1ccccc1)C(=O)c1[nH]cnc1C(=O)N[C@@H](Cc1ccccc1)C(=O)OCc1ccccc1 | 1 | 12* | 8 | . | 1 | . | 3
CCCn1c(=O)c(C(=O)NCc2ccc(OC)c(OC)c2)c(O)c2ccccc21 | 10 | 17* | 10 | -1 | 50 | 0 | 2
CCc1ccccc1NC(=O)CSc1nc2cc(C(=O)NCC3CCCO3)ccc2c(=O)n1CC1CCCO1 (stereo not drawn) | 8 | . | . | -1 | . | 2 | .
COC(=O)CN1C(=O)C2(SC(NC(C)=O)=NN2C(C)=O)c2cc(C)ccc21 (stereo not drawn) | . | . | 5 | . | -13 | . | .
COc1cc(CC(=O)N2CCC(n3cnc4cccnc43)CC2)cc(OC)c1OC | . | . | 3 | . | 12 | . | .
CCOC(=O)c1c(NC(=O)CN2CCCc3ccccc32)sc(C)c1CC | 11 | 15* | 3 | -3 | 37 | 1 | 4
CCc1ccc(NC(=O)/C(C#N)=C/c2cc3ccc(C)cc3nc2N2CCOCC2)cc1 | -2 | 3 | 8 | -1 | 24 | 10 | .
CCOc1ccc2nc3c(cc2c1)CN(CCOC)C(=NCCOC)S3 | 1 | 14* | 14 | 0 | 46 | 8 | 3
CCn1c(N2CCC(C(=O)NCc3ccc4c(c3)OCO4)CC2)nc2ccccc21 | . | . | 6 | . | -84 | . | .
CCCNC(=O)CSc1nnc2c3cc(OC)ccc3n(C)c2n1 | . | . | 10 | . | 19 | . | .
COc1ccc(C(=O)CSc2nc(C(C)(C)C)nc3ccccc23)cc1 | -1 | 13* | 5 | 2 | 10 | 10 | 2
O=C(c1nccs1)C1CCN(C(=O)c2ccc(-n3cnnn3)cc2)CC1 | . | . | . | . | -37 | . | .
O=C(c1ccc(Cl)c(Cl)c1)N1CCC(=O)N([C@H](COCc2ccc(Cl)cc2)Cc2ccccc2)CC1 | -15 | . | . | 0 | . | -3 | .
O=C(O)C(Cc1ccccc1)N1C(=O)/C(=C/c2cccs2)SC1=S (stereo not drawn) | 9 | 15* | 0 | -4 | 31 | -3 | 2
CCOc1ccc(-c2nnc3ccc(SCc4ccc(C(=O)OC)o4)nn23)cc1 | 10 | 12* | 7 | 2 | -37 | 7 | 1
COc1ccccc1-c1noc(CCC(=O)Nc2cccc(C(F)(F)F)c2)n1 | 29 | 23* | 2 | -2 | 4 | -6 | 1
C/C(=N\Nc1nc2c(s1)CCCC2)c1ccc(Cl)cc1 | 8 | 13* | 11 | -1 | 30 | 2 | 1
Cc1cccc(C)c1OCC(O)Cn1c2ccccc2c2ccccc21 (stereo not drawn) | 10 | 15* | 13 | 1 | 15 | -4 | 7
CCCC(=O)N/C(N)=N/c1nc(C)c2ccccc2n1 | 8 | . | 9 | 1 | -6 | -5 | .
COc1ccc(/C=C/c2noc(-c3ccccc3O)n2)cc1 | -17 | 7 | 7 | -1 | 11 | -5 | .
